{"source": "PubChem BioAssay AID651707", "about": "(NMMLSC, 2012)", "note": "Hit rate of the full screen: of about 2,300 compounds, about 170 (7.4%) were called active.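 How the source made its calls: active means over 5% cells positive for green fluorescent reporter, or over 2% positive for both it and APC stain; inactive means the rest, inconclusive results apart.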 The list is a sample of the results.", "data": [{"assay": "intrinsic compound fluorescence in ER-HoxA9 progenitors, confirmation, artefact control for AML myeloid differentiation project, cell-based, flow cytometry, GFP/APC, Cherry Pick01 (AID 651707);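 on double positive: share of cells both GFP positive and bound by Mac1 APC antibody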;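 on fluorescence response: range taken on the double positive population between DMSO and positive control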", "settings": "no estrogen, GFP autofluorescence flow cytometry, stronger effect = higher value; double positive: measured here: double positive GFP/APC population; fluorescence response: vehicle wells 0%, positive control 100%", "units": {"double positive": "%"}, "values": [{"smiles": "CCOC(=O)c1c(-c2ccc(C)cc2)csc1/N=C(\\C)C1=C(O)c2ccccc2C1=O", "fluorescence response": "0% (inactive)"}, {"smiles": "CC(C)C(=O)N1CCN(c2nc(-c3ccccc3)c3c(c2C#N)CC(C)(C)OC3)CC1", "fluorescence response": "0% (inactive)"}, {"smiles": "Cc1c(C(=O)OCC(=O)N(CCC#N)c2ccccc2)oc2c1ccc1ccccc12", "fluorescence response": "0% (inactive)"}, {"smiles": "CCCC(=O)Nc1c(O)c2ccccc2[nH]c1=O", "fluorescence response": "0% (inactive)"}, {"smiles": "CCOC(=O)CC(=O)CSc1nc(-c2ccccc2)cc(-c2ccc(Cl)cc2)c1C#N", "fluorescence response": "0% (inactive)"}, {"smiles": "N#C/C(=C/c1ccc(N2CCCCC2)o1)C(=O)NCCc1c[nH]c2ccccc12", "fluorescence response": "64.7% (active)"}, {"smiles": "CNC[C@H]1Oc2c(NC(=O)C3CCCCC3)cccc2C(=O)N([C@H](C)CO)C[C@@H]1C", "fluorescence response": "0% (inactive)"}, {"smiles": "CC1(C)CC(=O)C2=C(C1)Nc1cc(C(=O)c3ccccc3)ccc1NC2c1ccccn1", "note": "(centres undefined)", "fluorescence response": "0.4% (inactive)"}, {"smiles": "C/C(=C\\c1ccccc1)C1NC(=O)c2c(sc3c2CCCC3)N1", "note": "(centres undefined)", "fluorescence response": "0% (inactive)"}, {"smiles": "O=C(CN1CCN(C2CCCCC2)CC1)Nc1ccccc1N1CCCCC1", "fluorescence response": "0% (inactive)"}, {"smiles": "CCc1noc(C)c1C(=O)Nc1nc(-c2ccccc2)cs1", "fluorescence response": "1% (inactive)"}, {"smiles": "CC(C)c1nc2ccc(C(=O)O)cc2[nH]1", "double positive": 0.4, "fluorescence response": "0.4% (inactive)"}, {"smiles": "O=c1oc2ccccc2cc1-c1csc(Nc2ccc(O)cc2)n1", "fluorescence response": "55.3% (active)"}, {"smiles": "Cc1nc(C)c(-c2nnc(-c3cccc(S(=O)(=O)N(C)C)c3)o2)cc1C(=O)NN", "fluorescence response": "0.7% (inactive)"}, {"smiles": "CN1OC(COC(=O)c2ccc(Cl)cc2)CC1c1ccccc1", "note": "(centres undefined)", "fluorescence response": "0.3% (inactive)"}, {"smiles": "CCOc1ccc(C(=O)Nc2ccc(S(=O)(=O)NCC3CCCO3)cc2)cc1OCC", "note": "(centres undefined)", "fluorescence response": "0.3% (inactive)"}, {"smiles": "Cc1ccc(-n2nc3cc(C)c(NC(=O)c4cccnc4)cc3n2)cc1", "fluorescence response": "4.7% (inactive)"}, {"smiles": "CCOC(=O)c1c(-c2ccccc2)oc2ccc(OCC(=O)NN)cc12", "fluorescence response": "0% (inactive)"}, {"smiles": "O=C(CCCN1C(=O)CCC1=O)Nc1ccc(Cl)c(C(F)(F)F)c1", "fluorescence response": "0% (inactive)"}, {"smiles": "CN(C(=O)CSc1nnc(C2CC2)n1C)C1CCCc2ccccc21", "note": "(centres undefined)", "fluorescence response": "0% (inactive)"}, {"smiles": "O=C(NCCN=C1NS(=O)(=O)c2ccccc21)c1ccc(S(=O)(=O)N2CCOCC2)cc1", "fluorescence response": "4.3% (inactive)"}, {"smiles": "COc1cccc(NC(=S)NCc2ccccn2)c1", "fluorescence response": "0.3% (inactive)"}, {"smiles": "COc1ccc(C2CC(c3cccc(OC)c3)=NN2c2ccc(S(N)(=O)=O)cc2)cc1", "note": "(centres undefined)", "fluorescence response": "0.5% (inactive)"}, {"smiles": "Cc1ccc2nc(-c3ccccn3)cc(C(=O)Nc3ccc4c(c3)OCO4)c2c1", "fluorescence response": "0% (inactive)"}, {"smiles": "O[C@H]1CN(Cc2cccs2)[C@@H](c2ccc(Cl)cc2)C[C@@H]1n1cc(C2CC2)nn1", "fluorescence response": "0% (inactive)"}, {"smiles": "Nc1nc(Nc2ccccc2F)nc(NC2CCCCC2)c1[N+](=O)[O-]", "fluorescence response": "0% (inactive)"}, {"smiles": "CSc1nnc(-c2ccncc2)n1CCCN1CCCC1=O", "fluorescence response": "0% (inactive)"}, {"smiles": "Cc1ccc(OS(=O)Nc2cccc3nccnc23)cc1", "note": "(centres undefined)", "fluorescence response": "0% (inactive)"}, {"smiles": "Cc1cccc(OCC(O)CN2CCN(CCN3C(=O)c4cccc5cccc(c45)C3=O)CC2)c1C", "note": "(centres undefined)", "fluorescence response": "0% (inactive)"}, {"smiles": "O=C(Nc1cccc2ncccc12)c1ccc(-c2ccc(Cl)cc2Cl)o1", "fluorescence response": "0.6% (inactive)"}, {"smiles": "COc1ccc(N(CC(=O)NC2CCCCCCC2)S(=O)(=O)c2c(C)nn(C)c2C)cc1", "fluorescence response": "0% (inactive)"}, {"smiles": "COCCCn1c(=O)/c(=C/c2ccccc2OC(C)C)s/c1=C(\\C#N)C(=O)Nc1ccc(C(=O)O)cc1", "fluorescence response": "0% (inactive)"}, {"smiles": "CNc1nc(=O)n(C2CCCO2)cc1C", "note": "(centres undefined)", "fluorescence response": "0% (inactive)"}, {"smiles": "CC(C)CC(COCc1ccc(Cl)cc1)N1CCN(C(=O)c2ccc(C(F)(F)F)cc2)CCC1=O", "note": "(centres undefined)", "fluorescence response": "0% (inactive)"}, {"smiles": "CC(CNc1ccc([N+](=O)[O-])cc1)NC(=O)c1ccccc1Br", "note": "(centres undefined)", "fluorescence response": "0.4% (inactive)"}, {"smiles": "CC#CC[N+](C)(C)CCCCCC", "fluorescence response": "0% (inactive)"}, {"smiles": "Cn1c2ccccc2c2cc(/C=C(\\NC(=O)c3ccccc3)C(=O)NCC(=O)O)ccc21", "fluorescence response": "0% (inactive)"}, {"smiles": "Cc1ccc2c(c1)C1C[N+](C)(CC(=O)c3ccccc3)CCC1N2C(=O)c1ccccc1Cl", "note": "(centres undefined)", "fluorescence response": "0% (inactive)"}, {"smiles": "Cc1cccc(-n2c(SCC(=O)Nc3cccc(S(=O)(=O)NC4=NCCCCC4)c3)nc3ccccc3c2=O)c1C", "fluorescence response": "0% (inactive)"}, {"smiles": "O=C(NCC1CCCCC1)NCC1CCCCC1", "fluorescence response": "0.2% (inactive)"}, {"smiles": "Clc1ccc(-c2nnc(SCc3nc4ccccc4s3)o2)cc1", "fluorescence response": "0% (inactive)"}, {"smiles": "Cc1nn(-c2ncccn2)c2c1C(=O)CC(C)(C)C2Br", "note": "(centres undefined)", "fluorescence response": "0% (inactive)"}, {"smiles": "O=C1c2ccccc2C(=O)N1Cc1cc(-c2ccccc2Cl)no1", "fluorescence response": "0% (inactive)"}]}]}
